The text below walks through data of PubChem BioAssay (NCATS).

In test [1] the target is Aldehyde dehydrogenase, mitochondrial (Homo sapiens) (UniProt P05091). Put plainly: qHTS for Inhibitors of the Aldehyde Dehydrogenase Family (ALDH2) Primary screen (AID 2061308). Further: nearly all actives have a fitted effect of over 55% in size.
Test [2] concerns the target Retinaldehyde dehydrogenase 3 (Homo sapiens) (UniProt P47895). The test is described as follows: qHTS for Inhibitors of the Aldehyde Dehydrogenase Family (ALDH1A3) Primary screen (AID 2061315). For orientation: Quantitative high-throughput screening tests each substance at several concentrations.

Results filed as inconclusive are left out. Entries that show only a call come without a potency. Active and inactive are the calls of the source. The call rests on the fitted dose curve; in most records, active means well fitted curve in the direction sought with a large enough effect; inconclusive means small, poorly fitted or top-dose-only effect, or another doubt; inactive means no such curve, though single readings can be large; an effect the other way counts as inactive or inconclusive.

As for `Cc1cc(C)n2ncc(C(=O)Nc3ccc(Cl)c(Cl)c3)c2n1`, the Potency result in test [1] and in test [2] was “inactive” throughout.
On to `Cc1ccc(-c2csc3ncnc(Sc4nnnn4C)c23)cc1`, for which the Potency result in test [1] and in test [2] was “inactive” throughout.
For the compound `CCOC(=O)c1ccoc1-c1ccc2ncnc(NCc3csc(C)n3)c2c1`, the Potency entry in test [1] and in test [2] was “inactive” each time.
For the compound `c1ccc2sc(-c3csc4c3CCNC4)nc2c1`, the Potency result in test [1] and in test [2] was “inactive” throughout.
For the compound `Oc1ccc(CNCc2ccccc2F)c2cccnc12`, the Potency entry in test [1] and in test [2] was “inactive” each time.
In the case of `Cc1ccc(-c2cc(C(=O)Nc3cccc4ccccc34)c3ccccc3n2)cc1C`, the Potency result in test [1] and in test [2] was “inactive” in each case.
On to `Cc1cccc(CNc2ccnc(-c3ccccc3C(F)(F)F)n2)c1`, for which the Potency result in test [1] and in test [2] was “inactive” in each case.
Turning to `Cc1ccc(S(=O)(=O)Nc2cnccc2C(=O)Nc2nc3ccccc3s2)cc1`, the Potency result in test [1] and in test [2] was “inactive” in each case.
On to `NC(=O)C1CCN(c2nc(-c3cccc(C(F)(F)F)c3)cs2)CC1`, for which the Potency result in test [1] and in test [2] was “inactive” each time.
For `CS(=O)(=O)c1ccc(C(=O)OC(C(=O)NC2C3CC4CC(C3)CC2C4)c2ccccc2)cc1[N+](=O)[O-]` (centres undefined), the Potency result in test [1] and in test [2] was “inactive” in each case.
In the case of `COc1ccc(/C=C2/C(=O)Nc3ccccc32)cc1O`, the Potency result in test [1] and in test [2] was “inactive” each time.
With `Cc1cccc(-n2cnc3cc(C(=O)NC(C)(C)C)ccc32)c1`, the Potency result in test [1] and in test [2] was “inactive” in each case.
For `O=C(Nc1ccc(-n2cncn2)c(C(F)(F)F)c1)Nc1nnc(-c2ccncc2)s1`, the Potency entry in test [1] and in test [2] was “inactive” in each case.
Regarding `CCOC(=O)c1ccc(-c2ccc3ncnc(NCc4csc(C)n4)c3c2)o1`, the Potency entry in test [1] and in test [2] was “inactive” throughout.
As for `Cc1ccc(NS(=O)(=O)c2ccc3c(c2)CCC(=O)N3C)cc1Cl`, the Potency entry in test [1] and in test [2] was “inactive” in each case.
For the compound `O=S1(=O)N=C(Oc2ccccc2-c2ccccc2)c2ccccc21`, the Potency entry in test [1] and in test [2] was “inactive” each time.
In the case of `COc1cccc(CNc2ccc(S(=O)(=O)Nc3ccccc3)cc2)c1O`, the Potency result in test [1] and in test [2] was “inactive” each time.
In the case of `Cc1ccc(NS(=O)(=O)c2ccc(N3CCCC3=O)cc2)cc1C`, the Potency entry in test [1] and in test [2] was “inactive” each time.
Regarding `CCOc1ccc(CCNC(=O)c2cc3sccc3n2Cc2ccc(Cl)c(F)c2)cc1OCC`, the Potency entry in test [1] and in test [2] was “inactive” throughout.
For the compound `Cc1ccc(N2CCC(CNc3nc(-c4ccccc4C(C)C)ncc3C)CC2)cn1`, the Potency result in test [1] and in test [2] was “inactive” each time.
Take `Fc1ccc(-c2ccc(Nc3nc(-c4ccncc4)nc4ccccc34)cc2F)cc1`: the Potency entry in test [1] and in test [2] was “inactive” in each case.
As for `CCCN(CCC)C(=O)C(CCC(=O)OCCCN1CCN(CCOC(=O)Cc2c(C)n(C(=O)c3ccc(Cl)cc3)c3ccc(OC)cc23)CC1)NC(=O)c1ccccc1` (centres undefined), the Potency entry in test [1] and in test [2] was “inactive” in each case.
`COc1ccc(C2=Nn3c(nnc3-c3ccccc3Cl)SC2)cc1OC`: the Potency entry in test [1] and in test [2] was “inactive” each time.
Turning to `COc1ccc(C2=Nn3c(nnc3-c3ccccc3O)SC2)c(OC)c1`, the Potency result in test [1] and in test [2] was “inactive” throughout.
Take `O=c1c2ccc(C(F)(F)F)cc2nc2sc(Nc3ccc4c(c3)CCC4)nn12`: the Potency entry in test [1] and in test [2] was “inactive” in each case.
In the case of `COc1ccc(C2NC(=O)c3ccccc3N2)cc1COc1c(C)cc(NC(C)=O)cc1C` (centres undefined), the Potency result in test [1] and in test [2] was “inactive” each time.
`CC(=O)Nc1sc2c(c1-c1nc3ccccc3s1)CCCN(C(C)C)C2`: the Potency entry in test [1] and in test [2] was “inactive” in each case.
`Cc1ccc(S(=O)(=O)Nc2ccc(Cl)cc2C(=O)Nc2nc(-c3ccccc3)cs2)cc1`: the Potency entry in test [1] and in test [2] was “inactive” in each case.
For the compound `CCOc1cc(F)c(CCNC(=O)c2cc3sccc3n2Cc2ccccc2)cc1OCC`, the Potency result in test [1] and in test [2] was “inactive” throughout.
On to `CN1CCN(c2nnc(NC(=O)Nc3ccc(Cl)c(Cl)c3)s2)CC1`, for which the Potency result in test [1] and in test [2] was “inactive” each time.
In the case of `CC(C)C1=CC2=CCC3[C@](C)(CCC[C@@]3(C)C(=O)O)C2CC1O` (some centres undefined), the Potency entry in test [1] and in test [2] was “inactive” each time.
As to `O=C(COc1ccccc1Br)NCCc1nc2ccccc2[nH]1`, the Potency entry in test [1] and in test [2] was “inactive” throughout.
In the case of `Cc1ccc(C)n1-c1cccc(-c2nn[nH]n2)c1`, the Potency result in test [1] and in test [2] was “inactive” throughout.
Take `COc1ccc(Nc2nc(-c3ccncc3)nc3ccccc23)cc1F`: the Potency entry in test [1] and in test [2] was “inactive” each time.
In the case of `COc1cc(-c2ccc3ncnc(NCc4nc(C)cs4)c3c2)cc(OC)c1OC`, the Potency result in test [1] and in test [2] was “inactive” each time.
As to `Cc1noc(C)c1-c1ccc2ncnc(NCC3CCN(C)CC3)c2c1`, the Potency result in test [1] and in test [2] was “inactive” each time.
With `Brc1ccccc1-c1nc(NCc2ccc(-c3cccnc3)cc2)c2ccccc2n1`, the Potency result in test [1] and in test [2] was “inactive” throughout.
With `Cc1noc(-c2sc3c(c2-c2nc4ccccc4s2)CCNC3)n1`, the Potency result in test [1] and in test [2] was “inactive” each time.
Turning to `CCCc1cc(=O)c2ccccc2n1C`, the Potency entry in test [1] and in test [2] was “inactive” in each case.
For the compound `Nc1ccc(S(=O)(=O)Nc2cccc3cccnc23)cc1`, the Potency result in test [1] and in test [2] was “inactive” in each case.
Take `Cc1sc(NC(=O)Cc2ccc3c(c2)OCO3)nc1-c1ccc2c(c1)CCN2C(=O)C1CCCCC1`: the Potency entry in test [1] and in test [2] was “inactive” in each case.
With `CC(C)(C)OC(=O)NCc1nnc(-c2cc3ccccc3[nH]2)o1`, the Potency result in test [1] and in test [2] was “inactive” in each case.
